36 compounds from PubChem BioAssay (Tox21) can be followed below.

Inconclusive results are not listed. Entries that show only a call come without a potency. Calls of active or inactive are those of the source. Calls follow the shape of the dose curve; as a rule, active = well fitted cell-killing curve with a large enough effect in the repeat runs; inconclusive = weak or mixed curves, or effect the other way; inactive = flat fitted curve, though single readings scatter.
Potency is read from the fitted curve at half-maximal effect.

The nature of this experiment: qHTS RealTime-Glo MT Cell Viability Assay in HEK293 cells - 0 hour (AID 1224880). Also: nearly all actives have a fitted effect of over 45% in size. The conditions noted are these: RealTime-Glo luminescence; series mostly up to 76.8 µM. A digest of the protocol:
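Measured as luminescence from the same continuously cultured HEK293 wells at successive time points (0, 8, 16, 24, 32, 40 h) after compound addition. Reagent present from seeding; dosing at 5 h; incubation 37 C.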
(In qHTS, concentration-response curves come from the screen itself.)
With `CC1=NC(C)OC1C` (stereo unspecified), the Potency entry is “inactive”.
The value for `CCCC(c1cc(C(C)(C)C)c(O)cc1C)c1cc(C(C)(C)C)c(O)cc1C` was “inactive”.
The value for `CCCCCCCCn1sc(Cl)c(Cl)c1=O` was “inactive”.
The value for `CSc1ccc(/C=C2/C(C)=C(CC(=O)O)c3cc(F)ccc32)cc1` was “inactive”; that for `C/C=C(\C)C(=O)OCc1ccccc1` was “inactive”.
On to `CCOC(=O)O[C@H](C)OC(=O)c1ccc2c(c1)cc(C(=O)NC1CCN(C(C)C)CC1)n2Cc1cc(-c2ccc(Cl)s2)on1`, for which the Potency result is “inactive”.
Under `O=c1[nH]cnc2nc[nH]c12` stands “inactive”; under `C[C@]12CCC(=O)C=C1CC[C@@H]1[C@@H]2[C@@H](O)C[C@@]2(C)[C@H]1CC[C@]2(O)C(=O)COC(=O)CCC(=O)O`, 10.7 µM (active); under `NC(=O)CC[C@@H]1NC(=O)[C@H](Cc2ccccc2)NC(=O)[C@H](Cc2ccc(O)cc2)NC(=O)CCSSC[C@@H](C(=O)N2CCC[C@H]2C(=O)N[C@@H](CCCN=C(N)N)C(=O)NCC(N)=O)NC(=O)[C@H](CC(N)=O)NC1=O`, “inactive”.
The value for `COC(=O)C1=C(C)NC(C)=C(C(=O)OCC(C)C)C1c1ccccc1[N+](=O)[O-]` (stereo unspecified) was 21.3 µM (active).
As to `[Cl][Au]([Cl])[Cl]`, the Potency result is “inactive”.
The value for `OCCCCCCCCCCCCBr` was “inactive”; that for `CC(C)=CCOc1ccc(/C=C/C(=O)c2ccc(OCC=C(C)C)cc2OCC(=O)O)cc1` was “inactive”; that for `CSc1ccc(C(=O)c2[nH]c(=O)[nH]c2C)cc1` was “inactive”.
The value for `CC(C)(C)c1ccc(C(=O)CCCN2CCC(OC(c3ccccc3)c3ccccc3)CC2)cc1` was “inactive”; that for `CCC(C)Nc1ccc(NC(C)CC)cc1` (stereo unspecified) was 19.9 µM (active); that for `O=[N+]([O-])c1ccccc1Nc1ccccc1` was “inactive”.
Under `Clc1ccc2nsnc2c1NC1=NCCN1` stands “inactive”.
As to `CCCCc1oc2ccc(NS(C)(=O)=O)cc2c1C(=O)c1ccc(OCCCN(CCCC)CCCC)cc1`, the Potency result was “inactive”.
On to `NNC(=O)c1cccc(C(=O)NN)c1`, for which the Potency entry was “inactive”.
For `CCCCCCCCCCCCCCCS(=O)(=O)Oc1ccccc1`, the Potency result was “inactive”.
As to `CCC(C)(C)C1CCCCC1OC(C)=O` (stereo unspecified), the Potency entry is “inactive”.
The value for `CCCCCCC[N+](CC)(CC)CCCCc1ccc(Cl)cc1` was “inactive”.
The value for `CCCCCOC(=O)CCCC` was “inactive”; that for `OCCN(CCO)c1nc(N2CCCCC2)c2nc(N(CCO)CCO)nc(N3CCCCC3)c2n1` was “inactive”; that for `Cc1cccc(S(=O)(=O)O)c1C` was “inactive”.
With `COc1cc(/C=C/C(=O)O[C@H]2CC[C@]34C[C@]35CC[C@]3(C)[C@@H]([C@H](C)CCC=C(C)C)CC[C@@]3(C)[C@@H]5CC[C@H]4C2(C)C)ccc1O`, the Potency result is “inactive”.
For the compound `CCCCCCCCCCn1cc[n+](CCCCCCCCCC)c1C`, the Potency entry was “inactive”.
The value for `Clc1ccc(C(Cn2ccnc2)OCc2ccc(Sc3ccccc3)cc2)c(Cl)c1` (stereo unspecified) was “inactive”; that for `Cc1cc(N)c(S(=O)(=O)O)cc1Cl` was “inactive”; that for `CC(C)(C)c1ccc(C(=O)O)cc1` was “inactive”.
The value for `CCCCCCCCCCC=O` was “inactive”; that for `CC(C)C(C)(C)C(C)(C)C(C)(C)S` was “inactive”.
The value for `Oc1cccc2cc3cccc(O)c3c(O)c12` was “inactive”; that for `CC(=O)OCC(C)OC(C)=O` (stereo unspecified) was “inactive”; that for `c1ccc(CSCc2ccccc2)cc1` was “inactive”.
